About 83,000 compounds went through this panel and 20% of them were active in at least one assay; those are over-represented in the sample as a whole.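 How to read the values: 0–100, growth inhibition (40 = 60% inhibited); 0, no net growth; -100 to 0, cell death (-40 = 40% of starting cells died; -100 = all dead).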 A number with no mark means an inactive call. The source made the active and inactive calls. Rule for the calls: active = growth percent below 10; inactive = the rest.
Experiments:
Experiment in all cases: NCI-60 one-dose screen, 48 h (100 = growth as untreated, 0 = no growth, -100 = all killed)
NCI-H322M lung = settings: 10 µM unless noted
HOP-62 NSCLC = settings: 10 µM unless noted
A549/ATCC NSCLC = settings: 10 µM unless noted
K-562 leukemia = settings: 10 µM unless noted
LOX IMVI melanoma = settings: 10 µM unless noted
SK-MEL-28 melanoma = settings: 10 µM unless noted
SN12C renal = settings: 10 µM unless noted
CAKI-1 renal = settings: 10 µM unless noted
CCRF-CEM leukemia = settings: 10 µM unless noted
RPMI-8226 leukemia = settings: 10 µM unless noted
OVCAR-4 ovarian = settings: 10 µM unless noted
IGROV1 ovarian = settings: 10 µM
BT-549 breast = settings: 10 µM
SNB-19 CNS = settings: 10 µM unless noted
SR leukemia = settings: 10 µM
HOP-92 NSCLC = settings: 10 µM unless noted
NCI-H522 lung = settings: 10 µM unless noted
EKVX NSCLC = settings: 10 µM unless noted
HS 578T breast = settings: 10 µM unless noted

Structure (SMILES)	growth (NCI-H322M lung)	growth (HOP-62 NSCLC)	growth (A549/ATCC NSCLC)	growth (K-562 leukemia)	growth (LOX IMVI melanoma)	growth (SK-MEL-28 melanoma)	growth (SN12C renal)	growth (CAKI-1 renal)	growth (CCRF-CEM leukemia)	growth (RPMI-8226 leukemia)	growth (OVCAR-4 ovarian)	growth (IGROV1 ovarian)	growth (BT-549 breast)	growth (SNB-19 CNS)	growth (SR leukemia)	growth (HOP-92 NSCLC)	growth (NCI-H522 lung)	growth (EKVX NSCLC)	growth (HS 578T breast)
FC(F)=C(F)c1ccccc1	104%	87.4%	108%	89.2%	88.6%	102%	112%	109%	80.3%	97.5%	111%	99%	96%	–	–	–	–	–	–
O=C(NCc1ccc([N+](=O)[O-])cc1)Nc1ccc(S(=O)(=O)F)cc1	88.3%	70.5%	75%	93%	92.9%	96%	85.8%	78%	81.4%	–	83.4%	94.8%	94.9%	88.6%	79.1%	–	–	–	–
COc1ccc(/C=C(/C(=O)N2CCCC2)c2cc(OC)c(OC)c(OC)c2)cc1N	48.1%	–	41.1%	16.1%	35.3%	60.9%	40.8%	–	19%	31.6%	46.4%	51.4%	57.1%	–	19.5%	46.1%	3.14% (active)	52.8%	15.2%
CNC(=O)Oc1ccccc1	107%	116%	94.9%	109%	106%	–	–	113%	111%	–	–	–	105%	97%	99%	–	–	–	–
CC1(C)N=C(N)N=C(N)N1c1ccc(CNC(=O)Nc2ccc(S(=O)(=O)F)c(Cl)c2)c(Cl)c1	46%	29.4%	10%	16.4%	11.9%	48.6%	17%	–	–	27.6%	68.8%	30.6%	48.6%	56%	34.6%	–	–	–	–
O=S(=O)(F)c1ncnc2nc[nH]c12	97.9%	86.5%	98.5%	92.3%	85.8%	97%	91.8%	81.4%	101%	–	102%	–	100%	93.4%	–	–	–	103%	77.1%
COc1cc2c(cc1OC)CN(C)C(C)C2 (configuration not stated)	106%	–	93.6%	101%	95.1%	106%	94.2%	101%	100%	105%	103%	111%	115%	99%	101%	–	82.3%	109%	107%
Cc1cc(N(CCCl)CCCl)ccc1C=Nc1ccc2ccccc2c1	103%	42.7%	69.8%	80.7%	82.8%	102%	–	1.75% (active)	55.3%	–	83.5%	–	86.1%	84.7%	46.2%	–	–	–	–
O=[N+]([O-])c1cccc([As]=[As]c2cccc([N+](=O)[O-])c2)c1 (configuration not stated)	-97.4% (active)	–	-75.2% (active)	-21.7% (active)	-55.4% (active)	-98.4% (active)	-96% (active)	-95.9% (active)	–	-39.3% (active)	–	-57.8% (active)	-97.7% (active)	-98.6% (active)	–	-99.3% (active)	–	–	6.73% (active)
CC1(C)N=C(N)N=C(N)N1c1ccc(OCCCCNC(=O)c2ccc(S(=O)(=O)F)cc2)c(Cl)c1	55.5%	102%	51%	16.2%	25.7%	96%	44.7%	99.2%	31%	89.9%	–	33.7%	79.5%	103%	34.8%	–	–	–	–
Nc1ccc(N)c2c1Oc1ccccc1O2	97.2%	–	107%	92.1%	90.3%	108%	86.1%	84.3%	30.3%	81%	110%	6.91% (active)	97.9%	104%	–	74.8%	–	92.1%	75.2%
